# Legend:
# Type in all cases: functional
# Plasmodium falciparum [1] = assay: GSK_TCMDC: Inhibition of Plasmodium falciparum 3D7 in whole red blood cells, using parasite LDH activity as an index of growth. Test compounds present at 2uM
# Plasmodium falciparum [2] = assay: GSK_TCMDC: Inhibition of Plasmodium falciparum Dd2 in whole red blood cells, using parasite LDH activity as an index of growth. Test compounds present at 2uM
# HepG2 = assay: GSK_TCMDC: Percent inhibition of human HepG2 cell line. Test compounds present at 10uM.
SMILES,Inhibition (Plasmodium falciparum [1]),Inhibition (Plasmodium falciparum [2]),Inhibition (HepG2)
Cc1cccc2nc(-c3ccc(-c4cccc(CNCc5cccc(N)c5)c4)s3)[nH]c12.O=C(O)C(F)(F)F,100%,85%,15%
CN(C)c1ccc(/N=C2/N/C(=N/c3ccc(N(C)C)cc3)c3ccccc32)cc1,93%,20%,23%
COc1cc(CCNC(=N)/C=C/c2ccc(Cl)cc2)ccc1Cl.Cl,100%,16%,68%
Cc1cc(CNC(=O)c2ccc(-c3ccc(-c4nc5cc(C(F)(F)F)ccc5[nH]4)s3)cc2)on1,93%,56%,15%
COc1cc(C(=O)Nc2cccc(-c3cn4cccc(C)c4n3)c2)cc(OC)c1OC,99%,77%,0%
COc1ccc(OC)c(Cc2cnc3nc(N)nc(N)c3c2C)c1 [PIRITREXIM],92%,97%,68%
CCc1sc(CN(CCCNc2cc(=O)c3ccccc3[nH]2)Cc2sc(CC)c(Br)c2-c2ccsc2)c(-c2ccsc2)c1Br.Cl,99%,98%,10%
N=C(/N=C(/NCCCCCCN/C(=N/C(=N)NCc1ccc(Cl)c(Cl)c1)N1CCCCC1)N1CCCCC1)NCc1ccc(Cl)c(Cl)c1,100%,99%,6%
COc1ccc(-c2csc(NC(=O)CCC(=O)O)n2)cc1OC,94%,0%,63%
COC(=O)c1cccc(CNCc2ccc(-c3cccc(-c4nc5ccccc5[nH]4)c3)cc2)c1.O=C(O)C(F)(F)F,100%,46%,5%
N=C(N)Nc1nc(-c2ccc(NC(=O)Nc3cccc(-c4csc(NC(=N)N)n4)c3)cc2)cs1,94%,80%,0%
O=C(O)C(F)(F)F.O=C1COC2(CN1C1CCN(Cc3ccc(O)cc3Cl)C1)c1ccccc1-c1ccccc12 (stereo unspecified),82%,70%,10%
O=C(Nc1cccc(OC2CCN(Cc3ccccc3)CC2)c1)Nc1cccc([N+](=O)[O-])c1.O=C(O)C(F)(F)F,100%,48%,10%
Cc1[nH]c2ccccc2c1CC1CCN(CC2CCN(C(=O)/C=C/c3ccc(Cl)c(Cl)c3)CC2)CC1,92%,14%,34%
CCCN(CCC)C(=S)N/N=C1/C(=O)Nc2ccccc21,97%,86%,28%
Br.CCCCCCCCn1c2c(c(=N)c3c1CCC3)CCCC2,100%,100%,57%

SMILES,Inhibition (Plasmodium falciparum [1]),Inhibition (Plasmodium falciparum [2]),Inhibition (HepG2)
C=CCOc1ccc(C(=O)Nc2nonc2-c2ccc(OC)c(OC)c2)cc1,100%,91%,2%
CN1CCC(NCc2cccc(-c3ccc(S(=O)(=O)NCCc4ccccn4)cc3)c2)CC1.O=C(O)C(F)(F)F,95%,1%,10%
O=C(NCc1cccs1)[C@H](Cc1ccccc1)Nc1ccnc(NCCc2ccc(F)cc2)n1.O=C(O)C(F)(F)F,85%,52%,1%
CN1CCN(c2ccnc3ccc(NC(=O)Nc4ccc(Br)cc4)cc23)CC1,100%,99%,12%
COc1cc2[nH]c(-c3ccc(O)cc3)c(C)c(=O)c2c(OC)c1OC,100%,94%,1%
CCOc1ccc(C(Cc2ccccc2)NC(=O)c2cccnc2)cc1OCC (stereo unspecified),100%,98%,0%
O=C(Nc1cccc(-c2cccc(-c3nc4ccccc4[nH]3)c2)c1)Nc1ccc(Cl)c(Cl)c1,100%,98%,78%
CS(=O)(=O)c1cccc(-c2cnc(N)c3cc(-c4cccc(F)c4)ccc23)c1,97%,13%,45%
CC(=NNC(=N)N)C(=O)Nc1ccc(Cl)c(Cl)c1.O=S(=O)(O)O,100%,97%,0%
CN(C)CCOc1ccc(-c2cc(-c3ccc(Cl)c(O)c3)c(-c3ccnc(N)n3)o2)cc1,100%,95%,43%
Cc1cccc2nc(-c3cccc(-c4ccc(NC(=O)c5cccc(C(N)=O)c5)cc4)c3)[nH]c12,100%,61%,25%
COc1ccc(C2CC(c3cccs3)=NN2C(=O)COc2cccc3c2CCCC3O)cc1OC (stereo unspecified),93%,62%,5%
COc1cccc(CNC(=O)[C@@H]2CN(C(=O)c3ccccc3)CCN2)c1.O=C(O)C(F)(F)F,92%,0%,4%
O=C(c1ccc(Cl)cc1Cl)N1CCCC(C(F)(F)F)C1 (stereo unspecified),95%,47%,6%
O=C(Nc1ccc(OC2CCN(Cc3ccc(F)cc3)C2)c(Cl)c1)c1cccs1.O=C(O)C(F)(F)F (stereo unspecified),98%,97%,21%
O=C(Cc1cccc(Cl)c1)N1CCc2cc3nccc(N4CCN5CCC[C@H]5C4)c3cc21,96%,4%,14%

# Source: ChEMBL document CHEMBL1157539, “Thousands of chemical starting points for antimalarial lead identification” (Nature, 2010)
